dFosB act: activators of mouse delta FosB homodimer; P13346; actives 0.99% (n = 340,000); purified delta FosB, TAMRA-CDK5 oligo fluorescence polarization; percent of positive-control signal above neutral wells; activation, % at 25 µM; AID 493131;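 active = mean activation above about 17%, with every replicate also reaching it, limit read from the data, passing the limit was not always enough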
Target sequence (P13346 whole entry, looked up): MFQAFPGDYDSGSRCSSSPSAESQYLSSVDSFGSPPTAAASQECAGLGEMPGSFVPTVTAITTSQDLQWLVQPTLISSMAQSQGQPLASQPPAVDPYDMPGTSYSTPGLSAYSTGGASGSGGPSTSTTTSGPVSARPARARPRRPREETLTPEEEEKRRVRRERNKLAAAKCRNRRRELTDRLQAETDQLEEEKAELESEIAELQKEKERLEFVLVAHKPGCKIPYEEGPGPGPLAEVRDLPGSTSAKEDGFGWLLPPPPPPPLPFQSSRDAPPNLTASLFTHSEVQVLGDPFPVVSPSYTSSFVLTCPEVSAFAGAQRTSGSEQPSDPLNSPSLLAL
RAD54 inh: blocks human RAD54 Holliday junction branch migration | actives 0.14% (n = 360,000) | FAM/BHQ fluorescence | AID 602329 | inhibition, % at 10.4 µM;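 active = mean normalized replicate activity at least 40 and at least half of replicates scoring 40 or more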;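 note: 0% = median of neutral control wells and 100% = median of positive control wells; inhibitors cause a drop in the FAM fluorescence signal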
DENV2 CPE rescue: protects cells from dengue virus 2 cytopathic effect; actives 1.7% (n = 350,000); AID 651640; DENV2-infected cells, cytopathic effect rescue, plate reader; CPE inhibition, % at 9.99 µM; in the data active = CPE inhibition above about 20%, passing the limit was not always enough; tested in BHK-21 cells;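 note: 0% = median of neutral control wells and 100% = median of positive control wells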
RAD52 anneal inh: blocks human RAD52 DNA annealing | P43351 | recombinant RAD52 DNA annealing, FRET fluorescence | inhibition, % at 18.7 µM | actives 0.46% (n = 360,000);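 active = every replicate showing at least 50% inhibition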
INS-1E GSIS act: primary screen for activators of insulin secretion dependent on glucose, INS-1E cells, GLuc reporter luminescence; INS-1E GLuc reporter insulin secretion, 2-3 h; activation, % at 16.6 µM; actives 0.61% (n = 370,000); AID 743287;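 active = lowest replicate activation of at least 40%, so every replicate reaches that level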;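 note: 0% = median of neutral control wells and 100% = median of IBMX positive control wells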
MLL AF4-AF9 inh: MLL-AF4/AF9 protein interaction inhibition; P42568; AlphaScreen, biotin-AF4 peptide binding to FLAG-AF9; inhibition, % at 10 µM; actives 0.47% (n = 350,000);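 active = every replicate reaching a set inhibition limit, whatever the replicate mean, cut at about 25% in these data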;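 note: 0% = plate neutral control median and 100% = total signal loss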
An asterisk follows results filed as active; x = no result given; ! = not confirmed by another sample. A selection: hits, their analogues and other compounds. The true share with any hit is near 3.1%.

SMILES | dFosB act | RAD54 inh | DENV2 CPE rescue | RAD52 anneal inh | INS-1E GSIS act | MLL AF4-AF9 inh
C[C@H](CO)N1C[C@H](C)[C@@H](CN(C)Cc2ccc(F)cc2)Oc2cc(Br)ccc2S1(=O)=O | x | 2.2 | -8.0 | 6.0 | -15.3 | 0.1
COc1ccc(NC(=O)N2CCCCN3[C@H](CO)[C@@H](c4ccc(-c5ccccc5F)cc4)[C@@H]3C2)cc1 | x | 6.9 | -6.8 | 55.7* | -14.1 | -2.6
CC(C)NC(=O)N(C)C[C@@H]1Oc2ccccc2CC(=O)N(C)C[C@H]1C | x | x | x | x | 0.0 | x
C[C@@H]1CN([C@@H](C)CO)C(=O)c2cccc(NC(=O)c3cnccn3)c2O[C@H]1CN(C)S(=O)(=O)c1ccc(F)cc1 | x | x | -3.5 | 0.7 | 45.5 | -4.7
C[C@@H]1CN([C@@H](C)CO)C(=O)c2cccc(NC(=O)CCCCCC(=O)Nc3ccccc3N)c2O[C@@H]1CN(C)Cc1ccc2c(c1)OCO2 | x | x | 49.5* | 2.2 | 18.2 | -2.4
C[C@H](CO)N1C[C@H](C)[C@@H](CN(C)Cc2ccc(C(F)(F)F)cc2)Oc2ccc(NC(=O)C3CCCCC3)cc2CC1=O | x | 4.1 | 42.0* | 23.8 | -26.2 | 1.5
CCOC(=O)C[C@@H]1OC2CCCCC2N1S(=O)(=O)c1ccc(C)cc1 (stereo partly drawn) | x | x | -2.8 | -8.3 | -19.9 | 1.5
C[C@@H]1CCCCO[C@@H](CN(C)C(=O)Nc2ccc3c(c2)OCO3)[C@H](C)CN([C@@H](C)CO)C(=O)c2cc(NC(=O)Nc3ccc4c(c3)OCO4)ccc2O1 | x | 5.0 | 6.5 | -1.3 | 11.8 | 2.7
C[C@H](CO)N1C[C@H](C)[C@H](CN(C)CC2CCCCC2)Oc2ccc(NC(=O)NC3CCCCC3)cc2C1=O | x | 9.6 | 29.1* | -7.2 | -7.1 | -1.5
C/C=C/c1ccc(C2[C@H]3CNC[C@@H]2N3S(=O)(=O)c2ccccc2C)cc1 (stereo partly drawn) | x | x | 20.4*! | -87.3 | -4.1 | 5.2
COc1ccc(C=C(C(=O)O)c2ccc(OC)cc2)cc1 | 4.1 | x | 8.9 | -20.8 | 49.1* | -2.2
C[C@H]1CN([C@@H](C)CO)C(=O)Cc2cc(NS(=O)(=O)c3cn(C)cn3)ccc2O[C@@H]1CN(C)Cc1ccc(C(=O)Nc2ccccc2N)cc1 | x | 1.5 | 21.3* | 0.7 | 23.8 | -6.9
CCCCCN(C(=O)CCc1cn(CCCCC)c2ccccc12)c1ccc(Oc2cccnc2)cc1 | x | x | 91.1* | -32.0 | -15.5 | x
Cc1ccc(NC(=O)c2sc3ncn(CC(=O)N4CCN(c5ccccn5)CC4)c(=O)c3c2C)cc1F | 10.0 | -3.7 | 0.3 | -16.3 | -44.0 | 1.3
CC(C)NC(=O)Nc1ccc2c(c1)C(=O)N(C)[C@H]1CC[C@@H](CC(=O)NCC3CCCCC3)O[C@H]1CO2 | x | -4.3 | 35.0* | 9.5 | -2.7 | -0.2
O=C(CN1CCCC(O)C1)N1c2ccccc2Sc2ccc(C(F)(F)F)cc21 (stereo not drawn) | -2.4 | -2.1 | x | x | -6.4 | x
CNCCC=C1c2ccccc2CCc2ccccc21 | -5.6 | 12.7 | 0.7 | -2.4 | x | 37.6*!
CS(=O)(=O)N1[C@@H]2Cn3c(cccc3=O)[C@H]1[C@@H](C(=O)NCc1ccccc1)[C@@H]2CO | x | 14.6 | 8.6 | 3.1 | 2.7 | 0.1
COc1ccc(CN2C[C@H](C)[C@H](OC)CN(C)C(=O)c3cc(NC(=O)c4nc5ccccc5s4)ccc3OC[C@@H]2C)cc1 | x | 12.0 | 22.0* | 40.3 | -32.4 | 4.9
c1ccc(CN2CCC(=NNc3nc4ccccc4[nH]3)CC2)cc1 | -1.0 | 1.3 | 0.6 | -7.0 | -27.5 | 34.1*
C/C=C1\COC(C(=O)NCc2cccc(OC)c2OC)(C(F)(F)F)C=C1C=C1CCCCC1 (stereo not drawn) | -0.7 | -11.9 | 15.6 | -12.2 | 72.7* | 0.1
C[C@H]1CN([C@@H](C)CO)C(=O)c2cc(NS(=O)(=O)c3ccc(F)cc3)ccc2O[C@H]1CN(C)C | x | 9.7 | 18.6 | -10.2 | 26.5 | -1.2
C[C@H](CO)N1C[C@H](C)[C@@H](CN(C)C(=O)Cc2ccccc2)OCCCC[C@H](C)Oc2ccc(NS(=O)(=O)c3ccc(Cl)cc3)cc2C1=O | x | -2.9 | 1.1 | -3.9 | -22.2 | -5.7
COc1ccc(CSc2ncn[nH]2)cc1[N+](=O)[O-] | 1.5 | x | x | x | 61.5* | x
Fc1ccc(-c2cc(C(F)(F)F)nc(-n3cc(Cl)cn3)n2)cc1 | -14.0 | x | -10.2 | -3.6 | 17.2 | 1.5
N#C[C@H]1[C@@H](c2ccccc2-c2ccccc2)[C@@H](CO)N1C(=O)NC1CCCC1 | x | x | -9.0 | -4.9 | -3.8 | -0.5
C[C@@H]1CCCCO[C@@H](CN(C)Cc2ccc(Cl)c(Cl)c2)[C@H](C)CN([C@@H](C)CO)C(=O)c2cc(N(C)C)ccc2O1 | x | x | -1.3 | 2.2 | -2.7 | 40.2*
